Source: PubChem (several laboratories)
LANA-H2A inh: blocks KSHV LANA binding to histone H2A/H2B. Q9QR71. cell-free LANA-H2A/H2B peptide, fluorescence polarization. inhibition, % (test concentration not listed). actives 0.6% (n = 320,000); in the data active = inhibition mostly above about 10%, no sharp cut-off; inactive = mostly below about 6.7%
ABHD5 PLIN5 PPI: ABHD5-PLIN5 protein interaction inhibition | Q00G26+Q8WTS1 | Split G. princeps luciferase complementation, luminescence, 4 h | inhibition, % at 4 µM | actives 0.78% (n = 360,000) | AID 602281;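 active = inhibition above the mean inhibition across every tested compound plus 3 SD, cut at about 22% in these data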;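 note: 0% = DMSO only wells and the 100% control is not disclosed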
rCAG RNA binder: molecules binding r(CAG) RNA repeats. r(CAG) RNA repeat, TO-PRO-1 dye displacement fluorescence. actives 1.3% (n = 370,000). inhibition, % at 3 µM. AID 651821;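 active = inhibition above the plate cutoff, the mean of all test compounds on that plate plus 3 SD, cut at about 35% in these data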;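 note: 0% = DMSO alone and 100% = 100 µM mitoxantrone as full dye displacement; higher means more dye released from RNA so lower well fluorescence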
PRMT1 FP inh: PRMT1 (human) inhibition, primary screen. actives 1.3% (n = 370,000). Q99873. recombinant PRMT1, activity-based probe fluorescence polarization. inhibition, % at 2.79 µM;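 active = inhibition above about 21% made by adding two undisclosed values, limit read from the data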
Target sequence (Q99873 whole entry, looked up): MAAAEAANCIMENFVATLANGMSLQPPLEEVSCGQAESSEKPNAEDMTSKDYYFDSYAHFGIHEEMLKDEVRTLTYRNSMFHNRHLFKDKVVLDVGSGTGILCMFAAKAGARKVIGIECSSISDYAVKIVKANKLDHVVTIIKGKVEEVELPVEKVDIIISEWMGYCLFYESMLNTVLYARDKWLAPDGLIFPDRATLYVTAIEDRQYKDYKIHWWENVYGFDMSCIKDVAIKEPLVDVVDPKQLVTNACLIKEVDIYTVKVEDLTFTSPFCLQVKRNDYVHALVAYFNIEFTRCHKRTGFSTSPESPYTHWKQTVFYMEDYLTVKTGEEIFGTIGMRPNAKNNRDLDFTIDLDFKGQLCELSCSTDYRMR
Rtt109 Vps75: inhibitors of Candida albicans Rtt109/Vps75 histone acetyltransferase | Q5AAJ8 | purified Rtt109/Vps75, ThioGlo CoA-SH fluorescence, 4 h | inhibition, % at 34.9 µM | actives 0.16% (n = 330,000) | AID 540336;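 active = inhibition of at least 50% in every replicate; inconclusive = best replicate reaches 50% inhibition but some replicates fall short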
ALR inh: human ALR oxidase inhibition via reduced H2O2; purified ALR, DTT oxidation, H2O2 HRP-luminol luminescence; actives 3.8% (n = 290,000); inhibition, % (test concentration not listed); P55789;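 active = mean replicate inhibition above about 79%, with every replicate also reaching it, limit read from the data; inconclusive = only one of the two criteria met; inactive = mean below limit and not every replicate reaching it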
Target sequence (P55789 whole entry, looked up): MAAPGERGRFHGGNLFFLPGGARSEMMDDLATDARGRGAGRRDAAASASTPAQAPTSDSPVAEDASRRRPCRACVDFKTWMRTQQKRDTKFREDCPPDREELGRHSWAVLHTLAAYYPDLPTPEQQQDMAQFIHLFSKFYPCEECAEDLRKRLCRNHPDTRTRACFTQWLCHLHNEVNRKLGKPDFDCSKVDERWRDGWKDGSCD
Numbers without * were called inactive; ? = inconclusive; nt = not tested or not shown. An excerpt weighted towards active compounds, which were near 5.9% of everything screened.

SMILES | LANA-H2A inh | ABHD5 PLIN5 PPI | rCAG RNA binder | PRMT1 FP inh | Rtt109 Vps75 | ALR inh
CC(=O)N1CCN(C(=O)C2CCCN(C(=O)c3ccc4c(c3)NC(=O)CS4)C2)CC1 (stereo not given) | nt | nt | 1 | -4 | nt | nt
CCCCCCc1c(C)c2ccc(OCC(=O)N3CCC[C@H]3C(=O)O)c(C)c2oc1=O | 7 | -5 | 41* | 1 | 7 | 68
CC1(C)Cc2ccccc2-c2nnc(SCC(=O)N3CCN(c4ccccc4)CC3)n21 | 3 | -1 | -7 | 0 | 15 | 97*
S=c1[nH]nc(-c2ccccn2)n1/N=C/c1ccc(-c2ccccc2Cl)o1 | -10 | -9 | 8 | 2 | 16 | 97*
O=C(Nc1ccccc1C(=O)NCCCN1CCOCC1)c1ccccc1 | 7 | 3 | -8 | 0 | -8 | -2
Nc1ccc2cc3ccc(N)cc3nc2c1 | nt | nt | -78 | 148* | nt | nt
Cc1ccc(NC(=O)CN(C)C(=O)COC(=O)c2ccc(NC(=O)CC#N)cc2)cc1 | -4 | 13 | 11 | -2 | -5 | 90*
CCN(CC)c1ccc(NC(=O)COC(=O)CSc2ccc(Br)cc2C)cc1 | 4 | 7 | 1 | 3 | 0 | 99*
O=C(COc1ccc(Cl)cc1Cl)NNC(=S)NCc1ccco1 | -2 | -1 | 17 | 9 | 3 | 83*
O=c1ccoc2ccccc12 | nt | 3 | -2 | -2 | nt | nt
O=C(CSc1nnc2ccccn12)NNC(=O)c1cccc(Cl)c1 | -3 | -2 | 2 | 0 | 58* | nt
CC(C)(C(=O)N1CCC1(C)C(=O)Nc1ccccc1Br)c1ccccc1 (stereo not given) | nt | -7 | 0 | -6 | nt | nt
CCN(CC)C(=O)CC[C@H]1CC[C@]2(CCCN(Cc3cccc4ccccc34)C2)O1 | nt | nt | -2 | 1 | nt | nt
COc1cc2c(cc1OC)/C(=C/C(=O)N1CCOCC1)NC(C)(C)C2 | -8 | nt | -6 | 21 | nt | 6
C[C@H]1[C@@H](OC(=O)NC2CCCCC2)CC[C@@]23CCCN2C(=O)CCC[C@@H]13 | nt | nt | nt | 4 | nt | nt
Cc1cc(C)cc(NC(=O)CSc2nc3[nH]c(=O)cc(O)c3s2)c1 | 3 | -25 | 18 | 11 | -10 | 98*
COc1ccc(CC(=O)O/N=C(\N)c2ccncc2)cc1OC | nt | 3 | 3 | -2 | nt | nt
C=CCN1C(=O)C(CC(=O)O)S/C1=N/N=C/c1ccc(N(CC)CC)cc1 (stereo not given) | nt | -15 | 32 | 14 | -60 | 99*
CC[C@]12c3[nH]c4ccccc4c3CCN1C(=O)C(CC(=O)NC(C)(C)C)C[C@@H]2C(=O)N1CCN(C(=O)C2CC2)CC1 (stereo not given in full) | 183* | -2 | -1 | 2 | -8 | -1
O=C(COC(=O)c1ccccc1Nc1ccccc1)NCc1ccccc1Cl | -3 | 3 | 2 | -1 | -3 | 6
CCCCNC(=O)C1C(c2ccc(C(F)(F)F)cc2)=Nc2ccccc2N1C(=O)c1ccc2nc(C)[nH]c2c1 (stereo not given) | nt | -5 | 3 | 3 | nt | nt
Cc1cc(=O)[nH]c(SCC(=O)Nc2nnc(SCc3ccccc3)s2)n1 | 2 | 12 | 18 | 0 | 4 | -12
COc1ccc(N2CCN(C(=O)CCC(=O)N3Cc4ccccc4Oc4ncccc43)CC2)cc1 | -6 | 8 | -6 | 2 | 6 | 90*
C[C@@H]1CCCCO[C@@H](CN(C)C(=O)Cc2ccccc2)[C@@H](C)CN([C@H](C)CO)C(=O)c2cc(NC(=O)C3CCCCC3)ccc2O1 | nt | -1 | 5 | 1 | nt | nt
CC(C)C(NC(=O)CCNC(=O)c1ccc(C(C)(C)C)cc1)c1nc2ccccc2[nH]1 (stereo not given) | -1 | 7 | 1 | 10 | -4 | 0
SMILES | LANA-H2A inh | ABHD5 PLIN5 PPI | rCAG RNA binder | PRMT1 FP inh | Rtt109 Vps75 | ALR inh
CCN(CC)CCCN1C(=O)C(=O)/C(=C(/O)c2ccccc2)C1c1cc(OC)ccc1OC (stereo not given) | 17* | 1 | -4 | 1 | -2 | -9
Nn1c(SCC(=O)N2CCOCC2)nnc1-c1n[nH]c2c1CCC2 | nt | nt | 1 | -4 | nt | nt
Cc1ccc(S(=O)(=O)Cc2ccc(C(=O)N3CCN(c4ccccn4)CC3)o2)cc1 | -3 | 4 | 0 | 7 | -5 | 97*
CN(C)c1ccc(/C=N/NC(=O)CNC(=O)c2ccncc2)cc1 | -1 | -1 | 1 | -2 | 4 | 98*
CCCCCCCCN1C(=O)[C@@H](CC(=O)NCc2ccc(OC)c(OC)c2)C[C@@]2(C(=O)OC)C1=C[C@H](C(C)(C)C)O[C@@H]2C | nt | nt | 10 | 5 | nt | nt
CC(=O)c1cccc(NC(=O)CSC(=O)c2ccccc2)c1 | 0 | -29 | 7 | 49* | 3 | 99*
O=C(Nc1ccccc1)OCc1cc(-c2ccccc2Cl)on1 | 31* | -8 | -1 | 3 | 6 | nt
COc1ccc2ccccc2c1C1CC(=O)N2CN(C)CSC2=C1C#N (stereo not given) | 1 | -19 | 34 | 20 | 13 | -107
C/C(=N\NC(=O)c1c(C)nc2ccccn12)c1ccc(N2CCOCC2)cc1 | -5 | -1 | -2 | -1 | -4 | 87*
CCCNC(=O)CS(=O)Cc1nc(-c2cccc(OC)c2)oc1C (stereo not given) | 0 | -2 | 2 | -4 | 7 | 99*
Nc1c2c(nc3ccc(Br)cc13)N(c1ccccc1)CC2 | 1 | -6 | 16 | 23* | 23 | 36
COC(=O)c1[nH]c2ccc(C)cc2c1NC(=O)Nc1ccccc1OC | -3 | 0 | 7 | 3 | 8 | 97*
CC1(CCc2ccccc2)NC(=S)N(c2ccccc2)N1 (stereo not given) | 3 | 1 | 1 | -1 | 12 | 99*
CN1CCN2c3ncccc3Cc3ccccc3C2C1 (stereo not given) | -3 | 5 | 0 | 4 | 0 | 0
Cc1cc(C(C#N)c2ccccc2F)n2ncnc2n1 (stereo not given) | -4 | 1 | 4 | -5 | 0 | 92*
CCOC(=O)c1ccc2ncc(C(=O)OCC)c(NCCN3CCOCC3)c2c1 | -2 | 4 | -7 | -1 | -6 | -9
Cc1cc2nc(-c3ccccc3)c(Cc3ccsc3)n2c(C)c1Br | nt | -10 | 7 | 9 | nt | nt
CCNC(=S)N(CCc1c(C)[nH]c2ccc(Cl)cc12)Cc1cccnc1 | 1 | 11 | 0 | -1 | -16 | 55
Cn1c(SCC(=O)NCc2ccc3c(c2)OCO3)nc2c(c1=O)SCC2 | -1 | 1 | -2 | 0 | 0 | 47
CCOc1ccc(OCC)c(NC(=O)CN2CCN(CC)CC2)c1 | 3 | 2 | -9 | -1 | -29 | -10
Cc1ccccc1-c1nc(CS(=O)(=O)CC(=O)NCCc2ccccc2)c(C)o1 | -4 | -11 | -10 | 1 | 3 | -8
COC(=O)C=C1CCC2C3CC(F)C4(O)CC(=O)CCC4(C)C3C(=O)CC12C (stereo not given) | nt | -6 | -4 | -4 | 6 | nt
O=C(CSc1cccc[n+]1[O-])Nc1cccc(Oc2ccccc2)c1 | -4 | -2 | 2 | 8 | -2 | 94*
